# Measurements reported in the OligoGym collection.
# Target: MYL4
# Test: pooled miR-30 sensor sort-seq; sequence = guide strand
# Conditions: shRNA
# Also: reference of the scale not given here.
row,Sequence,sensor-assay potency score (higher = more potent)
1,TATCTTTACACTCTTGGGGTCA,-0.527
2,TCTTTGAACTCTTCAATCTGGT,-0.00801
3,TTTATTAACAGGGAGGGCCTGT,-0.299

# Target: MYNN
# Test: as above
# Conditions: shRNA
row,Sequence,sensor-assay potency score (higher = more potent)
1,TAACAGTGTGCACAATATCTTG,-1.2
2,TTTGAGATAGTCAGCAGCCTGA,-0.243
3,TTATTTGTGCAACTTGTTCTAC,0.0284
4,TTGAGATTGCTAGAAGTCGCAA,-0.134
5,TTGACCTCAACAATGTATCTGA,0.54
6,TTATGTATTCTCATGTGCCTTC,0.676
7,TGCTTCTGTAGATCGCACCAAA,-1.32
8,TTTGAGATGACTTTTTCGCTAA,-0.185
9,TAAATTTTTAATATCTGTGTAA,-0.492
10,TTTTTCTTCACCATGATGCATG,-0.931
11,TCGATTATTATAATCTCGCAGA,-0.633
12,TTTCTGAAATCCATCAGCCTTC,-0.541

# Target: MYO1A
# Test: as above
# Conditions: shRNA
row,Sequence,sensor-assay potency score (higher = more potent)
1,TTGTCGAATCTCCTCCTCCGAG,-0.993
2,TTCTCCTTGAACCTCACTGAGA,-1.61
3,TTTTTGTAGCGTAGCTTGCTGT,-0.784
4,TTGTCTAAGACGTTTGTGGATG,-0.839
5,TAGCACTTGTCGAATCTCCTCC,0.419
6,TTCCTCTTGCTCTTCTTTCAGG,-0.825
7,TTGAGCTGCTTCACTAATCGGG,0.105
8,TAAGACATCACCAGCTTGCTGG,-0.216
9,TAGTCCACCTTTGTCCACGGTA,-0.661
10,TTGATTCGATTCACTATCCAGT,-0.284
11,TAAATCTTCTGTATGAGTGTGG,0.504

# Target: MYO1D
# Test: as above
# Conditions: shRNA
row,Sequence,sensor-assay potency score (higher = more potent)
1,TATAGTTGTAGGATGAAAGGGA,0.615
2,TTAAGTAAGATGATCCTTGGAG,0.286
3,TTTCTCAACCATATCTGTCTTA,0.187
4,TTAGTTTCTTGACAGCCTCTTT,-0.583
5,TAGATGTTCAACAACTTGTAAG,-1.57
6,TAGTAGAGAGCAATTCTGCTAT,0.00249
7,TTGTTCTGAACCTCCTTGGAGT,-0.407
8,TTCAAAACTGTTGTTGTCGAAG,-0.485
9,TTCAAGAAACATTTCATCGGTG,0.501
10,TTGTTCTTGCTTCAGAACCAGC,-1.43
11,TTGAGCACAGGATTTGAACTGT,0.338

# Target: MYO1F
# Test: as above
# Conditions: shRNA
row,Sequence,sensor-assay potency score (higher = more potent)
1,TTGAGCACTGCCAAGTCGCCGA,-0.541
2,AAAGTCGCTTCTGTCGTCCGTG,-0.528
3,TCATTTTGCATGACCACGCGGG,-0.396
